# Screening data from PubChem.
# pAkt inh: Akt phosphorylation inhibition; 360,000 compounds, 0.32% hits; AID 651550; Neuro2A IGF-stimulated pAkt S473 HTRF, 20 min; stronger effect = lower value; activity change, % for hits at 50 µM; in the data active = activity change below about -80%; inconclusive = mostly about -51% to -80%; also: % is scaled to controls: 0 for no effect and ±100 for the full control effect
#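 Neuro2A cells in DMEM with 0.5% FBS, overnight at 37 deg C, given compound at single 50 µM final, then IGF (6 nM final) for 20 min at 37 deg C. Lysed; phospho-Akt Ser473 by HTRF after 24 h, 665/615 ratio.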
# MmCpn inh: M. maripaludis TRiC chaperonin inhibition | purified Mm-Cpn ATPase, ADP Transcreener TR-FRET | Potency, µM (doses to about 76.9 µM), without a hit: at the top dose activity, negative = inhibition, hits mostly inhibitors | 330,000 compounds, 0.031% hits | AID 504842; also: potency is read from the fitted curve at half-maximal effect; % is scaled to controls: 0 for no effect and ±100 for the full control effect; nearly all actives have a fitted effect of over 80% in size
#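 ATPase read-out: TR-FRET ADP immunoassay (anti-ADP Eu cryptate vs ADP-d2), ex 320 nm, em 590/665 nm; signal drops as ADP forms. Enzyme 25 nM, ATP 10 uM, 30 min at 37°C after 10 min compound preincubation.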
# CCT modulator: modulators of cytosolic chaperonin (CCT/TRiC) activity. purified chaperonin ATPase assay, HTRF ADP detection, 30 min. 360,000 compounds, 0.3% hits. activity change, % (concentration not given with the values), hits read low. AID 651819; in the data active = activity change below about -30%; also: % is scaled to controls: 0 for no effect and ±100 for the full control effect
#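 We incubate TRiC, 40 or 20 nM final, with library compounds at 76 uM and 10 uM ATP for 30 min at 37 °C. ADP formed is detected with Transcreener HTRF reagents after 30 min at room temperature.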
# AT treatment: potential ataxia-telangiectasia treatment; F2112 A-T fibroblasts, KAP-1 phosphorylation AlphaLISA; neocarzinostatin DNA damage 30 min before lysis; Potency, µM (top dose mostly 57.5 µM), for the others: top-dose activation, hits mostly activators; 320,000 compounds, 0.19% hits; also: potency is read from the fitted curve at half-maximal effect; % of control where 0% means no effect; nearly all actives have a fitted effect of over 45% in size
#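 hTERT-immortalized A-T patient fibroblasts (F2112), 500 cells/well in OPTI-MEM, 1% FBS, got compounds for 60 min, then NCS for 30 min at 37C. Lysates were then assayed for phospho-KAP-1 by AlphaLISA (anti-pKAP1 donor, anti-KAP1 acceptor beads), 6 hr at 25C.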
# BRCA1 expr act: BRCA1 expression activation; Potency, µM (titrated, usually from 46.1 µM), for the others: at the top dose activation, hits mostly activators; 380,000 compounds, 1.1% hits; MCF7-BRCA1-FFLuc reporter, luminescence, 48 h; response scale: scaled: vehicle 0%, 10 µM genistein 100%; AID 624202; also: potency is read from the fitted curve at half-maximal effect; nearly all actives have a fitted effect of over 80% in size
#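 Compounds are tested at multiple concentrations on MCF7 BRCA1-luciferase reporter cells seeded at 2000 per well; after 48 h, a single luminescence end-point is taken and curves fitted to the normalized data.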
# Numbers without * were called inactive; i = inactive; ? = inconclusive; . = no result given. Most compounds without a hit are left out; they make up all but 1.8% or so of the library. Unless noted, calls follow the shape of the dose curve; as a rule, active = well fitted curve in the direction sought with a large enough effect; inconclusive = small, poorly fitted or top-dose-only effect, or another doubt; inactive = no such curve, though single readings can be large; an effect the other way counts as inactive or inconclusive.
SMILES,pAkt inh,MmCpn inh,CCT modulator,AT treatment,BRCA1 expr act
Cc1c(C(=O)c2ccc(F)cc2)c2ccccn2c1CCc1ccccn1,i,3%,0,1%,-10%
COc1ccc(-c2cnc3c(NC(C)=O)cc(-c4cccc(C(=O)NCCN(C)C)c4)cn23)cc1OC,i,.,-1,.,-2%
COC(=O)CN1C(=O)[C@H]2[C@@H](C3CC3)N3C(=O)CN(CCO)C(=O)[C@@]3(Cc3ccccc3)[C@H]2C1=O,i,1%,-1,-9%,-3%
Cc1cc(C)cc(N2C(=O)CS(=O)(=O)C23C(=O)N(C)c2ccccc23)c1 (stereo not given),.,.,.,.,-4%
CCn1c(SCC(=O)OC(C)C)nnc1-c1ccccc1,i,1%,-1,-9%,-16%
COc1ccccc1OCC(=O)Nc1sc2c(c1C(N)=O)CCC2,i,0%,0,2%,5µM*
CC(=O)c1ccc(NC(=O)c2cnn3c2NC(=C2CC2)C=C3C(F)F)cc1,.,.,.,.,19%
CCn1c(SCC(O)c2ccccc2)nnc1-c1ccccc1 (stereo not given),i,2%,2,7%,11µM*
COc1cccc(NC(=O)CCN2C(=O)C3CC=CCC3C2=O)c1 (stereo not given),i,1%,-1,8%,93%
COc1cc2oc3ccccc3c(=O)c2cc1OC,i,-5%,0,-18%,40%
O=C(NCc1ccc(Cl)cc1)Nc1ccc(F)cc1,i,0%,0,5%,86%
CCOC(=O)N(C)c1c(CC)nc2c(OCc3cc(Cl)cc(Cl)c3)cccn12,i,.,1,.,-17%
CC1CC(=O)c2cnc(Nc3cccc(C(F)(F)F)c3)nc2C1 (stereo not given),-104%*,0%,1,.,?
COc1ccc(CCNC(=O)C2CCCN(S(=O)(=O)c3ccccc3)C2)cc1 (stereo not given),i,0%,-5,-4%,-25%
Cc1ccccc1-c1nc(C#N)c(N2CCC(C)CC2)o1,i,-5%,0,-1%,?
CN(C)CCNC(=O)C1(C)Cc2c(-c3cccc(C(F)(F)F)c3)ccnc2O1 (stereo not given),i,.,-1,.,24%
O=C(Nc1ccccc1Cl)c1ccccc1Cl,.,2%,2,2%,44%
COc1ccc(-c2cc(C(F)(F)F)nc(N3CCCCC3)n2)cc1OC,i,1%,1,35µM*,-43%
CSc1nc(-c2ccccc2)cn1-c1ccc(NC(C)=O)cc1,i,1%,-2,1%,95%
O=C1CCCN1CCCNc1ncnc2c1cnn2-c1ccc(Cl)cc1,i,0%,-4,-5%,?
COc1ccc2sc(-c3ccc(N(C)C)cc3)c(C#CCCO)c2c1,i,-10%,-3,25µM*,-78%
C=CCn1c(-c2csc(-c3ccccc3)n2)n[nH]c1=S,-106%*,.,-1,.,16%
S=C1c2ccccc2CN1c1ccccc1,i,1%,-1,7%,86%
Cc1cc(C(=O)N2CCC2(C)C(=O)NS(=O)(=O)c2ccc(Cl)cc2)nn1C (stereo not given),i,.,1,.,16%
O=C(CCSc1ccc(Cl)cc1)c1cccs1,-107%*,-1%,-1,-3%,-55%
SMILES,pAkt inh,MmCpn inh,CCT modulator,AT treatment,BRCA1 expr act
Cc1cccc(NC(=O)c2cc(-c3cc(C)ccc3O)n[nH]2)c1,i,0%,0,-3%,1.6µM*
c1csc(CSc2nc3ccccc3s2)c1,i,1%,-8,12%,7.9µM*
COc1cc(C)ccc1NC(=O)c1ccc(S(=O)(=O)N2CCOCC2)cc1,i,-1%,-30*,6%,2%
CCc1ccc(NCc2cc3ccc(OC)cc3n(CC(=O)Nc3c(C)cc(C)cc3C)c2=O)cc1,.,.,.,.,15%
COc1ccc(NC(=O)CC(C)n2ccnc2)cc1 (stereo not given),i,-2%,0,5%,-16%
COc1ccccc1-c1cn(-c2ccccc2)c(=S)[nH]1,i,-4%,1,28%,-3%
Cc1ccc(NC(=O)C2CCCN(S(=O)(=O)c3ccc4c(c3)CCCC(=O)N4)C2)cc1Cl (stereo not given),.,.,.,.,-31%
Cc1[nH]c2ccccc2c1C(=O)CN1CCCCC1CCO (stereo not given),-109%*,0%,-1,10%,3%
CC(C)COC(=S)Nc1ccccc1,-108%*,0%,-1,.,19%
Cc1cc(C(=O)CSc2nnnn2C)c(C)n1-c1ccc2c(c1)OCCO2,i,-1%,-3,0%,7.9µM*
Fc1ccc(OCc2nc(-c3cccs3)no2)cc1,i,3%,-3,4%,7.9µM*
CC(NC(=O)COC(=O)c1cn(-c2ccccc2)nc1-c1cccs1)c1ccccc1 (stereo not given),i,50µM*,-1,3%,-4%
COc1cc(OC)cc(C(=O)Nc2ccc3c(c2)OCCO3)c1,i,-3%,1,?,13µM*
COc1ccc(C2=NOC(CN3C(=O)c4ccccc4S3(=O)=O)C2)cc1 (stereo not given),i,-6%,2,-9%,2.8µM*
Cc1ccc2c(CN3CCC(C)CC3)cc(=O)oc2c1,i,0%,0,1%,3.2µM*
CCc1ccc(-c2cnc3ccccc3n2)cc1NC(=O)CNC(=O)c1ccccc1,i,-6%,-3,-3%,7.9µM*
C/C(=N\Nc1nccnc1Cl)c1ccc(O)cc1,i,-2%,1,5%,68%
CNc1c(Cl)cc(/C=C2\C=Cc3ccccc32)cc1Cl,.,.,.,.,11%
NC(=O)C1(C(N)=O)OC1c1ccc(Cl)c(Cl)c1 (stereo not given),i,-1%,-57*,-2%,1%
CCOc1ccc(Cn2c(O)cc(=O)[nH]c2=O)cc1,-117%*,-3%,-2,0%,-11%
CSCCC(NC(=O)c1ccco1)C(=O)NC1CCC(C)CC1 (stereo not given),i,1%,-2,21%,3.5µM*
COc1ccc(COC(=O)CCS(=O)(=O)c2ccc(C)cc2)cc1F,i,0%,0,3%,-25%
CC(C)c1ccc(NC(=O)c2cc3c([nH]c2=O)CC(C)(C)CC3=O)cc1,.,.,.,.,16%
Cn1nc2sc3ccccc3n2c(=O)c1=O,i,3%,-1,-9%,9%
C=CCn1cc(-c2ccc(Cl)cc2)cc(C#N)c1=O,i,1%,1,.,21%
Cc1ccc(NC(=O)c2ccc(-n3nncc3-c3ccccc3)cc2)cc1,.,.,.,.,0%
CCN(CC)S(=O)(=O)c1cccc(C(=O)NCCc2ccccc2)c1,.,.,-3,.,6.3µM*
COc1ccc(/C=N\NC(=O)C2=NNC(=O)C2C)cc1 (stereo not given),i,-5%,-1,0%,2.8µM*
CCCCn1nc(NC(=O)CCC)c2cc3cc(OC)ccc3nc21,i,-6%,-3,35%,13µM*
